From PubChem BioAssay
The source made the active and inactive calls. Unless noted, no rule for the calls is given here.

How the values were obtained:
[1] = A549 cell viability effects, profiling panel, calcein-AM fluorescence, 48 h, basal (AID 1162); conditions: higher = more signal; also: test concentration not given here
[2] = adipocyte viability effects, profiling panel, cell-based, 3T3-L1 adipocytes, calcein-AM fluorescence, 48 h, basal (AID 1163); conditions: 3T3-L1 adipocytes viability, higher = more signal; also: test concentration not given here
[3] = HepG2 cell viability effects, profiling panel, calcein-AM fluorescence, 48 h, basal (AID 1164); conditions: higher = more signal; also: test concentration not given here
[4] = MM1S cell viability effects, profiling panel, calcein-AM fluorescence, 48 h, basal (AID 1165); conditions: higher = more signal;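 also: viability of MM1S multiple myeloma cells under basal unstimulated conditions; test concentration not given here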
[5] = basal RPMI8226 viability, no added stimulus, profiling panel, cell-based, calcein-AM fluorescence, 48 h, PK04 Diversity Set (AID 1166); conditions: RPMI8226 myeloma viability, higher = more signal;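 also: cells grown under basal conditions without added stimulus; test concentration not given here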
[6] = basal HepG2 mitochondrial membrane potential changes, profiling panel, cell-based, JC-1 fluorescence, 24 h, 100 nL compound (AID 1167); conditions: higher = more signal; also: test concentration not given here
[7] = basal 3T3-L1 adipocyte mitochondrial potential changes, profiling panel, cell-based, JC-1 fluorescence, 3T3-L1 adipocytes, 24 h, 100 nL compound (AID 1168); conditions: JC-1 mitochondrial fluorescence, higher = more signal, called active from +8 up or from −8 down; also: test concentration not given here
[8] = basal RPMI8226 mitochondrial membrane potential changes, profiling panel, cell-based, JC-1 fluorescence, 24 h, 100 nL compound (AID 1169); conditions: RPMI8226 myeloma, JC-1 mitochondrial potential fluorescence, higher = more signal; also: test concentration not given here
[9] = basal MM1S mitochondrial membrane potential changes, profiling panel, cell-based, JC-1 fluorescence, 24 h, 100 nL compound (AID 1170); conditions: higher = more signal; also: test concentration not given here
[10] = A549 lung cancer cell viability effects, profiling panel, resazurin fluorescence, 24 h, PK04 Diversity Set (AID 1171); conditions: higher = more signal, called active from +8 up or from −8 down; also: test concentration not given here
[11] = HepG2 liver cancer cell viability effects, profiling panel, resazurin fluorescence, 24 h, PK04 Diversity Set (AID 1172); conditions: higher = more signal; also: test concentration not given here
[12] = basal S. cerevisiae growth modulation, no modifier, primary screen, OD600, strain BY4716, 24 h, basal condition (AID 1173); conditions: OD600, 24 h, higher = more signal, called active from +8 up or from −8 down
[13] = MM1S myeloma cell viability, profiling panel, resazurin fluorescence, basal, 24 h, PK04 Diversity Set (AID 1174); conditions: higher = more signal, called active from +8 up or from −8 down;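 also: MM1S multiple myeloma cell line; test concentration not given here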
[14] = target: Dihydroorotate dehydrogenase (quinone), mitochondrial (Plasmodium falciparum (isolate 3D7)) (UniProt Q08210); test: PfDHODH enzyme inhibitors, primary screen, biochemical, C-terminal His tag, absorbance 600 nm (AID 1175); conditions: DCIP absorbance 600 nm, higher = more signal, called active from +8 up or from −8 down;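 also: recombinant parasite enzyme with a five histidine tag at its C terminus; test concentration not given here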
[15] = P. aeruginosa biofilm formation inhibitors, primary screen, strain PAO1, LB-PBS medium, absorbance 600 nm (AID 1176); also: test concentration not given here; conditions: P. aeruginosa PAO1 growth/biofilm, A600, 12 h; higher = more signal
[16] = S. cerevisiae RM11-1a growth modifiers, primary screen, strain RM11-1a, OD600, basal, 24 h (AID 1177); conditions: OD600, 24 h, higher = more signal, called active from +8 up or from −8 down;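 also: cultures grown under basal conditions with no added stressor; test concentration not given here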
[17] = E. coli acrAB mutant growth effects, primary screen, E. coli filamentation inducers, strain DRC39, OD650, 24 h (AID 1178); conditions: higher = more signal, called active from +8 up or from −8 down;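 also: growth measured as culture turbidity by optical density at 650 nm; test concentration not given here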
[18] = E. coli acrAB mutant growth effects, primary screen, E. coli filamentation inducers, strain DRC39, OD650, 48 h (AID 1179);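 also: screen aims at cell division blockers that make cells filament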; conditions: E. coli DRC39 delta-acrAB growth, higher = more signal, called active from +8 up or from −8 down
[19] = RPMI8226 myeloma cell viability, profiling panel, resazurin fluorescence, basal, 24 h, PK04 Diversity Set (AID 1180); conditions: higher = more signal;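 also: RPMI8826 multiple myeloma cell line at 5000 cells per well; test concentration not given here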
[20] = target: E3 ubiquitin-protein ligase XIAP (Homo sapiens) (UniProt P98170); test: XIAP binders, primary screen, biophysical, small-molecule microarray, fluorescence 635 nm (AID 1181); conditions: small-molecule microarray binding, higher = more signal;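 also: score merges 667 nm emission and signal to noise over triplicate slides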
E3 ubiquitin-protein ligase XIAP (Homo sapiens), sequence (P98170 whole entry, looked up): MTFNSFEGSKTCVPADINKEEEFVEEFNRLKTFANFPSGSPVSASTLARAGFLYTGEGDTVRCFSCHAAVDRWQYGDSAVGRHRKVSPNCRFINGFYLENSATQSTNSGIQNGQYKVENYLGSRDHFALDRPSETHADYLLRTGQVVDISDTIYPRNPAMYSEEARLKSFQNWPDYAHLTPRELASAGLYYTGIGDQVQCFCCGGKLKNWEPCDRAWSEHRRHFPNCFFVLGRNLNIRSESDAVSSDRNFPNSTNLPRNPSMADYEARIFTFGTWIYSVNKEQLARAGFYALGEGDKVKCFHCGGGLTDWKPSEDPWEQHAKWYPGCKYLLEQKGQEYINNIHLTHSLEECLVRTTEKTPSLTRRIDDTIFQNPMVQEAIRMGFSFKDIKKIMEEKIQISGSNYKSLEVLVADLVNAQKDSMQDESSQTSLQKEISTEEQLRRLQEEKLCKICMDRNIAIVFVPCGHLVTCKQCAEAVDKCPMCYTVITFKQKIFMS

Dihydroorotate dehydrogenase (quinone), mitochondrial (Plasmodium falciparum (isolate 3D7)), sequence (Q08210 whole entry, looked up): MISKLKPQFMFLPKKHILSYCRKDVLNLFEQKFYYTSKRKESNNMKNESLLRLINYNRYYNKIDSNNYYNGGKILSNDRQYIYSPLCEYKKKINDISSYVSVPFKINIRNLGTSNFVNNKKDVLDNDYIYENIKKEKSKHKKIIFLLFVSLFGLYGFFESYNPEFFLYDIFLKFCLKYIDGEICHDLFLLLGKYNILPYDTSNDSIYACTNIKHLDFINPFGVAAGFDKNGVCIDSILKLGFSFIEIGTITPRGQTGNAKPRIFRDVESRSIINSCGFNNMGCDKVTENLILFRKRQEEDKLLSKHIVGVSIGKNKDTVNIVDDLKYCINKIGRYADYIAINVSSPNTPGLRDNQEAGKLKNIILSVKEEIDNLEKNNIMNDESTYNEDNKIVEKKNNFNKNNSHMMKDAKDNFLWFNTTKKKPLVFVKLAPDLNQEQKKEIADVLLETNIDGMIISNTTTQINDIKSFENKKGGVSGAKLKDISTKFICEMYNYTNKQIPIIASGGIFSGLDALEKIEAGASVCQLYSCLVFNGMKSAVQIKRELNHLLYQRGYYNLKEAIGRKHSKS

SMILES	z-score [1]	z-score [2]	z-score [3]	z-score [4]	z-score [5]	z-score [6]	z-score [7]	z-score [8]	z-score [9]	z-score [10]	z-score [11]	z-score [12]	z-score [13]	composite z-score [14]	z-score [15]	z-score [16]	z-score [17]	z-score [18]	z-score [19]	composite z-score [20]
O=C1O[C@H](c2ccccc2)[C@H](c2ccccc2)N2[C@H]1[C@@H](C(=O)Nc1nc3ccccc3s1)[C@]1(C(=O)Nc3ccc(C#CCCO)cc31)[C@H]2c1ccc(OCCO)cc1	0.233	0.205	1.03	-0.265	0.743	-3.28	0.491 (inactive)	-0.995	-1.49	0.441 (inactive)	-0.251	1.2 (inactive)	0.527 (inactive)	-1.6 (inactive)	1.85 (inactive)	1.67 (inactive)	-0.567 (inactive)	0.161 (inactive)	-1.3	0.0637
CC(C)(C)OC(=O)CC[C@@]12N=C(c3ccc(OCCCO)cc3)O[C@@H]1c1ccccc1N(CCS(=O)(=O)c1ccccc1)C2=O	2.14	0.828	0.116	-1.6	-0.72	0.741	3.28 (inactive)	-0.814	-1.13	-1.91 (inactive)	-0.223	0.508 (inactive)	-1.95 (inactive)	-0.298 (inactive)	0.218 (inactive)	1.44 (inactive)	1.25 (inactive)	1.56 (inactive)	-0.835	0.0801
C=CCOC(=O)[C@H]1[C@@H]2C(=O)O[C@@H](c3ccccc3)[C@@H](c3ccccc3)N2[C@@H](c2ccc(OCCOC(=O)[C@H]3C[C@H]4C(=O)N5CCC[C@H]5C(=O)N4[C@H]3c3ccc(O)cc3)cc2)[C@]12C(=O)Nc1ccc(I)cc12	0.321	1.47	-0.167	-0.484	-0.231	-0.518	-0.32 (inactive)	-0.00574	-0.286	-1.16 (inactive)	-0.495	-1.03 (inactive)	-0.941 (inactive)	-1.73 (inactive)	2.43 (inactive)	-0.632 (inactive)	-0.651 (inactive)	-1.05 (inactive)	-0.215	2.8
CC(C)C(=C=CC[C@@H](O)c1ccccc1OCCO)CCO	0.855	-1.23	-0.902	-0.314	0.168	-1.03	0.235 (inactive)	0.719	-0.0293	0.215 (inactive)	0.61	-13 (active)	0.11 (inactive)	-5.28 (inactive)	-0.0828 (inactive)	0.413 (inactive)	0.272 (inactive)	0.123 (inactive)	1.28	-0.318
CN1C2C=C(CCCO)C(C3C(=O)N(C(N)=O)C(=O)C32)C1c1ccc(CN2CCCC2)cc1 (stereo not given)	-0.814	-0.543	-0.357	0.432	-1.22	-0.208	-0.655 (inactive)	0.234	-0.137	0.0528 (inactive)	-0.163	0.464 (inactive)	-0.508 (inactive)	-0.157 (inactive)	0.661 (inactive)	-0.56 (inactive)	0.359 (inactive)	0.259 (inactive)	-0.287	-0.0703
CC(C)OC(=O)C=C1C[C@@H](c2ccccc2C(F)(F)F)O[C@@H](c2ccccc2C(F)(F)F)O1	-0.677	-0.984	0.761	0.737	0.217	0.752	0.341 (inactive)	0.589	-0.541	1.08 (inactive)	-0.111	0.0349 (inactive)	0.493 (inactive)	-1.12 (inactive)	-0.212 (inactive)	0.123 (inactive)	-1.23 (inactive)	0.217 (inactive)	-0.818	0.193
C=CCOC(=O)[C@H]1[C@@H]2C(=O)O[C@@H](c3ccccc3)[C@@H](c3ccccc3)N2[C@@H](c2ccc(OCCOC(=O)[C@@H]3C[C@@H]4C(=O)N[C@@H](CCCC[N+](C)(C)C)C(=O)N4[C@@H]3c3ccc(O)cc3)cc2)[C@]12C(=O)Nc1ccccc12	1.23	1.53	-0.265	-1.07	0.95	-1.37	0.396 (inactive)	-0.923	-0.504	1.19 (inactive)	0.863	-3.17 (inactive)	0.844 (inactive)	-2.77 (inactive)	0.988 (inactive)	0.545 (inactive)	0.0865 (inactive)	-0.661 (inactive)	1.16	0.0055
COc1ccc(CCN2C(=O)[C@@]3(c4ccc([N+](=O)[O-])cc4)CC(=O)N(C4CCCCC4)[C@@H]3c3ccc(CO)cc32)cc1	0.315	-1.26	-0.331	0.199	0.306	-1.65	-0.937 (inactive)	-0.694	-0.838	-0.113 (inactive)	-0.356	1.37 (inactive)	-0.672 (inactive)	-25.9 (active)	0.944 (inactive)	-0.582 (inactive)	-0.0051 (inactive)	-0.0209 (inactive)	-0.749	-0.167
COc1cc2c(cc1O)C=[N+](Cc1cccc(OC(F)(F)F)c1)CC2	1.45	0.0197	1.2	1.25	0.346	1.01	0.0547 (inactive)	0.145	-0.471	-1.68 (inactive)	-0.935	0.165 (inactive)	-0.682 (inactive)	-3.35 (inactive)	-0.531 (inactive)	-0.957 (inactive)	0.0214 (inactive)	0.569 (inactive)	-1.25	-0.259
